Data: the supplement of paper PMC10338343
± gives the standard deviation.

system: MILI (PIWIL2) piRISC loaded with L1MC piRNA (26 nt); assay: pre-steady-state target cleavage rate (min^-1); guide: L1MC piRNA 5'p-UAACUAAAUACUAUGCAAGCUGUAGG; MIWI and MILI are mouse PIWI proteins and EfPiwi is from a freshwater sponge; tags in brackets are library labels; higher = faster piRNA-guided slicing of the target; details: auxiliary factor: 500 nM mouse GTSF1
Procedure, shortened: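 The pre-steady-state cleavage rate was calculated from a burst-and-steady-state fit. Data came from Cleave-'n-Seq, in which […] transcribed, DNA-blocked target RNA library was mixed with 1 nM active affinity-purified piRISC carrying one synthetic guide, with or without 500 nM GTSF1 partner protein, in HEPES–potassium acetate buffer at 33 °C for 0–8 or 0–960 min. Uncleaved targets were sequenced and normalised to depth and to weakly complementary targets, three trials were pooled, and k3 was capped at 0.0001 min^-1.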
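Also: 1 nM active piRISC with 0.1 nM target library at 33 °C single turnover.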

Row | Sequence | pre-steady-state target cleavage rate
1 | UCCUGGAUGUCGAAGCAUAGUAUUUAUGUUA | 0.022 ± 0.0065
2 | UCCUGGAUGUCGUUGCAUAGUAUUAAGUUA | 0.142 ± 0.028
3 | UCCUGGAUGUCGUUGCUUAGUAUUAAGUUA | 0.03 ± 0.0099
4 | UCCUGGAACAGCUUGCAUAGUAAAAACAAA | 0.0763 ± 0.031
5 | UCCUGGAUGUCGAAGCAUAGUAUUUAGUA | 0.0246 ± 0.008
6 | UCCUGGAUGUGCUUGCAUUGUAUUUAGAAA | 0.0114 ± 0.0047
7 | UCCUCGUACAGCUUGCAUAGUAUUUACUUA | 0.0971 ± 0.015
8 | UCCUGGUACAGCUUGCAUAGAUUUUAGAAA | 0.00722 ± 0.0042
9 | UCCUGGAUCAGCUUGGAUAGUAUUUAGAUA | 0.0949 ± 0.016

same assay, conditions: auxiliary factor: none (no GTSF1)

Row | Sequence | pre-steady-state target cleavage rate
10 | UCCUGGAUGUCGAACGAUAGUGUUUAGUUA | < 0.0001
11 | UCCUGGAUGUCGAACCAUAGUAUUUUCAAA [g6:g15:cont:t1A] | < 0.0001
12 | UCCUGGAUGUGCUUGCAUACAUAAAUCAAA [g12:g20:cont:t1A] | < 0.0001
13 | UCCUGGAUGUCGAACGUAAGUAAUAAGUUA | < 0.0001
14 | UCCUGGUACAGCUUGCAUAGCUAUUUAGUUA | 0.0041 ± 0.004
15 | UCCUGGAUGUCGAACCAUAGUAUGUUAGUUA | < 0.0001
16 | UCCUGGAUGUCGAACCAUUCUAUUUAGUUA | < 0.0001
